# Inconclusive results are not listed. Active and inactive are the calls of the source. How the source made its calls: active means hit-call score of the fitted dose curve at least 0.9, where 1 is the maximum; inconclusive means response in the unintended direction; inactive means score below 0.9.
# Test system: not listed separately
# Test: ACEA_ER_AUC_viability: ACEA Biosciences xCELLigence Real-Time Cell Analysis on Estrogen Receptor Agonism for Viability (AID 2283782);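 further: hit means loss of impedance signal meaning reduced cell growth or viability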
# Outline: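 Continuous-exposure impedance cell analysis uses T-47D cells in charcoal-stripped serum, eight 1:4 dilutions topping at 100 uM final, biological duplicate. Area under the growth curve at 80 h is fitted against DMSO baseline.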
SMILES,outcome,AC50
CCOc1ccccc1O,inactive,
Cc1cc(C)nc(NS(=O)(=O)c2ccc(N)cc2)n1,inactive,
O=C(O)c1ccc(O)cc1,inactive,
CCOc1ccc(N=Nc2ccc(C=Cc3ccc(N=Nc4ccc(OCC)cc4)cc3S(=O)(=O)O)c(S(=O)(=O)O)c2)cc1,inactive,
CC(C)CCCCCCCCCCCCCCC(=O)O,,50 µM (active)
CCc1cc(C(C)(C)C)c(O)c(C(C)(C)C)c1,,81.8 µM (active)
C=C1CC[C@H](O)C/C1=C/C=C1\CCC[C@]2(C)[C@@H]([C@H](C)/C=C/[C@H](C)C(C)C)CC[C@@H]12,,79.1 µM (active)
CCc1cc(Cc2cc(CC)cc(C(C)(C)C)c2O)c(O)c(C(C)(C)C)c1,,11.7 µM (active)
[O-]n1ccccc1=S.[O-]n1ccccc1=S.[Zn+2],,2.84 µM (active)
CCCCCC(C=O)=Cc1ccccc1,,80 µM (active)
CS(=O)(=O)OCCCCOS(C)(=O)=O,inactive,
CCCCCCCCC=CCCCCCCCC1=NCCN1CCO,,10.9 µM (active)
CSCCC=O,,85.8 µM (active)
CCOC(=O)c1ccc(N)cc1,inactive,
COc1ccc(N=Nc2cc(C)c(N=Nc3ccc(S(=O)(=O)O)cc3)cc2OC)cc1,inactive,
Oc1ccc2cc(SSc3ccc4cc(O)ccc4c3)ccc2c1,,87.1 µM (active)
CCCCC(CC)COC(=O)c1ccc(O)cc1 (configuration not stated),,22.4 µM (active)
CCCCCCCCc1ccc(S(=O)(=O)O)cc1,inactive,
CCc1ccc(O)cc1,inactive,
COc1ccccc1N=Nc1c(S(=O)(=O)O)cc2cc(S(=O)(=O)O)cc(NC(C)=O)c2c1O,inactive,
Cc1ccc(S(=O)(=O)Oc2ccc(N=Nc3ccc(-c4ccc(N=Nc5c(O)ccc6cc(S(=O)(=O)O)cc(S(=O)(=O)O)c56)c(C)c4)cc3C)cc2)cc1,inactive,
O=C(Nc1ccc2c(O)c(N=Nc3ccc(N=Nc4ccc(S(=O)(=O)O)cc4)cc3)c(S(=O)(=O)O)cc2c1)c1ccccc1,inactive,
CC(C)NCC(O)COc1ccc(CC(N)=O)cc1 (configuration not stated),inactive,

# Molecular target: AR (gene 367) (UniProt P10275)
# Sequence (P10275 whole entry, looked up): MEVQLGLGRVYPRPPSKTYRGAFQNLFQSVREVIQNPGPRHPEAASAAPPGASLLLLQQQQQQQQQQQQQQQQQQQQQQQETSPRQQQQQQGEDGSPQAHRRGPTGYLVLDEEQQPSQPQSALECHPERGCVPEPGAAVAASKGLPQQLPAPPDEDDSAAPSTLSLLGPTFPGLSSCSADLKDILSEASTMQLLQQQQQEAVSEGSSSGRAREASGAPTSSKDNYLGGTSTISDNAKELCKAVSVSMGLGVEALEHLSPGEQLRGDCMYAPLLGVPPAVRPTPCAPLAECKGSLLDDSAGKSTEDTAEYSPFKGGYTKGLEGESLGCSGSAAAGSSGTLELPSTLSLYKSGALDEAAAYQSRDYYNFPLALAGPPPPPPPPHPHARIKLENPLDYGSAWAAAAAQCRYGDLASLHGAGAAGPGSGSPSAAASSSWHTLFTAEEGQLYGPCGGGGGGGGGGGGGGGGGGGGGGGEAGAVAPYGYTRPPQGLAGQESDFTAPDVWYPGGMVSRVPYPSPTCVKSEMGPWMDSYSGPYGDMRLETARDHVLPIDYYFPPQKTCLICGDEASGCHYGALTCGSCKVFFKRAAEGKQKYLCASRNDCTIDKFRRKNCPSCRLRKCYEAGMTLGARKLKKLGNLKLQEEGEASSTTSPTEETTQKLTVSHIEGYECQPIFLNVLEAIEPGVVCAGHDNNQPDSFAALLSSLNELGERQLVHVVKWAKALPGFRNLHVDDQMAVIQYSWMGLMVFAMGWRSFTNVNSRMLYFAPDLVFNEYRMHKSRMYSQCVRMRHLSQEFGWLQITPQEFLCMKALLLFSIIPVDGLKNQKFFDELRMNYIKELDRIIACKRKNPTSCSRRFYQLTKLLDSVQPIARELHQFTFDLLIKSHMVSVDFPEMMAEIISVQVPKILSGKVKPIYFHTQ
# Test: ACEA_AR_antagonist_80hr: ACEA Biosciences xCELLigence Real-Time Cell Analysis on Androgen Receptor Antagonism for Proliferation (AID 2283787);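 further: 22Rv1 human prostate cancer cells with growth followed by electrical impedance; hits lower the impedance growth signal relative to DMSO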
# Outline: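 Using 22Rv1 cells held in assay medium, we dosed compounds (100 uM maximum final, 1:4 serial, eight points, 0.5% DMSO at top) and recorded cell-electrode impedance; the 80 hr timepoint was analyzed against DMSO.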
SMILES,AC50,outcome
CCc1cc(Cc2cc(CC)cc(C(C)(C)C)c2O)c(O)c(C(C)(C)C)c1,24.1 µM (active),
CCCCCCCCC=CCCCCCCCC1=NCCN1CCO,,inactive
CCc1ccc(O)cc1,,inactive
Cc1ccc(S(=O)(=O)Oc2ccc(N=Nc3ccc(-c4ccc(N=Nc5c(O)ccc6cc(S(=O)(=O)O)cc(S(=O)(=O)O)c56)c(C)c4)cc3C)cc2)cc1,5.11 µM (active),

# — PubChem BioAssay (EPA / NIEHS)
